Data reported in PubChem BioAssay (NCATS).
Results filed as inconclusive are left out. Where a call stands in place of a potency, no number is given. Active and inactive are the calls of the source. Calls come from the whole dose curve; as a rule, active = well fitted inhibition curve with a large enough effect; inconclusive = small, poorly fitted or top-dose-only effect; inactive = flat fitted curve, though single readings scatter.

Each compound was assayed against Calcium and integrin-binding protein 1 (Homo sapiens) (UniProt Q99828) (assay: Primary qHTS for Identification of Calcium Integrin Binding Protein 1 (CIB1) Competitor (AID 1508620;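 note: GST tagged CIB1 binding a fluorescein labelled alphaIIb integrin peptide tracer; top concentration of the series differs between compounds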)). Details: CIB1-GST / FITC-alphaIIb peptide fluorescence polarization; series mostly up to 114 µM.
Chain of Calcium and integrin-binding protein 1 (Homo sapiens) (Q99828 whole entry, looked up): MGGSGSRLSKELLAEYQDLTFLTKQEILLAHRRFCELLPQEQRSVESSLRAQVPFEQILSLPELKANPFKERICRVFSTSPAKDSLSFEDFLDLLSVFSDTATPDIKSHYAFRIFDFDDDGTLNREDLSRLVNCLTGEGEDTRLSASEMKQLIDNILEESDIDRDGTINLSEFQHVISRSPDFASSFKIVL
How it was run: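 CIB1-GST (1 uM final) and compound incubated 15 min at room temperature before adding FITC-alphaIIb peptide tracer (100 nM final). Competition for binding read by fluorescence polarization (ex 480, em 540) after another 15 min at room temperature.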

Row | SMILES | Potency
1 | COc1cc(-n2cnc3cc(-c4ccc(Cl)cc4)sc3c2=O)ccc1OCCN1CCCC1 | inactive
2 | NS(=O)(=O)c1ccc(N2N=C(c3ccccc3)CC2c2ccccc2)cc1 (stereo not drawn) | inactive
3 | CCCC(=O)C1(c2ccccc2)CCN(C(=O)[C@@H](Cc2ccc(OC)cc2)NC(=O)[C@@H](N)Cc2cncn2C)CC1 | inactive
